# In the supplement of paper PMC8728848:
# This is one part of a sample in which the strongest signals are shown more often than they occur.
# B1: B725 (Bifidobacterium sp) (protein)
# chain: MNNTTRAVIATAAIGALLIPLAGCGNTTTSSGKTELTVWSWDASIDRAAKSFMKANPDITVKVSNVGSTEETYTALNNAAQAGSGLPDVTLIEYLAIPQFVHSDTLMDLSKVYNTAKLKDTFTPGTWNSVNINGGLYAMPADSGPMAYFYDKDVFDKAGISEPPTTWDEFYEDAKKIRATGSYITSDSGDAGLFNAMMWAMGGHAYKLNDDKLTINIAKDKGAQRFMDLWQKMRDEDLIDVHTKTWTDDWMKSLGDGSIASLISGAWMANNLLQGVPQATGKFRVALLPTIDGTPINGEYGGSGLAITKKIPDGKLDAAKKFVEYVTTNDEGIDARVSNGSFPATTKTLNQKDFLAKTTLRNTDGSDNEFFGGQKYNEIFSQAAKDVTGKWEFLPFEPYARSVYNDNMGSFFAGKTSFRTAADNWQKALKDYAKDQGFTVQ
# How the values were obtained:
# Test in all cases: glycan array binding signal (z-score within array); higher = stronger binding
# Settings in all cases: glycan notation: IUPAC condensed, linker removed
# [1] = biological target: Gal(b1-4)GlcNAc(b1-3)Gal(b1-4)GlcNAc(b1-3)Gal(b1-4)GlcNAc(b1-3)Gal(b1-4)GlcNAc(b1-2)[Gal(b1-4)GlcNAc(b1-3)Gal(b1-4)GlcNAc(b1-3)Gal(b1-4)GlcNAc(b1-3)Gal(b1-4)GlcNAc(b1-6)]Man(a1-6)[Gal(b1-4)GlcNAc(b1-3)Gal(b1-4)GlcNAc(b1-3)Gal(b1-4)GlcNAc(b1-3)Gal(b1-4)GlcNAc(b1-2)Man(a1-3)]Man(b1-4)GlcNAc(b1-4)[Fuc(a1-6)]GlcNAc
# Method in brief: (§1)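 The Consortium for Functional Glycomics database supplied 3228 glycan arrays, of which those lacking an available protein sequence were dropped. The binding signal, a within-array Z-score, was averaged across arrays of the same protein sequence and across linkers. Negative scores can be read as non-binding.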
# [2] = biological target: Gal(b1-4)GlcNAc(b1-3)Gal(b1-4)GlcNAc(b1-3)Gal(b1-4)GlcNAc(b1-3)Gal(b1-4)GlcNAc(b1-3)Gal(b1-4)GlcNAc(b1-2)Man(a1-3)[Gal(b1-4)GlcNAc(b1-3)Gal(b1-4)GlcNAc(b1-3)Gal(b1-4)GlcNAc(b1-3)Gal(b1-4)GlcNAc(b1-3)Gal(b1-4)GlcNAc(b1-2)Man(a1-6)]Man(b1-4)GlcNAc(b1-4)[Fuc(a1-6)]GlcNAc
# Method in brief: as §1
# [3] = biological target: Gal(b1-4)GlcNAc(b1-3)Gal(b1-4)GlcNAc(b1-3)Gal(b1-4)GlcNAc(b1-3)Gal(b1-4)GlcNAc(b1-3)Gal(b1-4)GlcNAc(b1-2)[Gal(b1-4)GlcNAc(b1-3)Gal(b1-4)GlcNAc(b1-3)Gal(b1-4)GlcNAc(b1-3)Gal(b1-4)GlcNAc(b1-3)Gal(b1-4)GlcNAc(b1-6)]Man(a1-6)[Gal(b1-4)GlcNAc(b1-3)Gal(b1-4)GlcNAc(b1-3)Gal(b1-4)GlcNAc(b1-3)Gal(b1-4)GlcNAc(b1-3)Gal(b1-4)GlcNAc(b1-2)Man(a1-3)]Man(b1-4)GlcNAc(b1-4)[Fuc(a1-6)]GlcNAc
# Method in brief: as §1
# [4] = biological target: Gal(b1-4)GlcNAc(b1-3)Gal(b1-4)GlcNAc(b1-3)Gal(b1-4)GlcNAc(b1-3)Gal(b1-4)GlcNAc(b1-3)Gal(b1-4)GlcNAc(b1-3)Gal(b1-4)GlcNAc(b1-2)Man(a1-3)[Gal(b1-4)GlcNAc(b1-3)Gal(b1-4)GlcNAc(b1-3)Gal(b1-4)GlcNAc(b1-3)Gal(b1-4)GlcNAc(b1-3)Gal(b1-4)GlcNAc(b1-3)Gal(b1-4)GlcNAc(b1-2)Man(a1-6)]Man(b1-4)GlcNAc(b1-4)GlcNAc
# Method in brief: as §1
# [5] = biological target: Gal(b1-4)GlcNAc(b1-3)GalNAc
# Method in brief: as §1
# [6] = biological target: Gal6S(b1-3)GlcNAc
# Method in brief: as §1
# [7] = biological target: GalNAc(a1-3)GalNAc(b1-3)Gal(a1-4)Gal(b1-4)Glc
# Method in brief: as §1
# [8] = biological target: Glc(b1-6)Glc
# Method in brief: as §1
# [9] = biological target: GlcNAc(b1-3)Fuc
# Method in brief: as §1
# [10] = biological target: GlcNAc(b1-3)Gal(b1-4)GlcNAc(b1-2)Man(a1-3)[GlcNAc(b1-3)Gal(b1-4)GlcNAc(b1-2)Man(a1-6)]Man(b1-4)GlcNAc(b1-4)[Fuc(a1-6)]GlcNAc
# Method in brief: as §1
# [11] = biological target: GlcNAc(b1-3)Gal(b1-4)GlcNAc(b1-3)Gal(b1-4)GlcNAc(b1-2)Man(a1-3)[GlcNAc(b1-3)Gal(b1-4)GlcNAc(b1-3)Gal(b1-4)GlcNAc(b1-2)Man(a1-6)]Man(b1-4)GlcNAc(b1-4)[Fuc(a1-6)]GlcNAc
# Method in brief: as §1
# [12] = biological target: GlcNAc(b1-3)Gal(b1-4)GlcNAc(b1-3)Gal(b1-4)GlcNAc(b1-2)[GlcNAc(b1-3)Gal(b1-4)GlcNAc(b1-3)Gal(b1-4)GlcNAc(b1-6)]Man(a1-6)[GlcNAc(b1-3)Gal(b1-4)GlcNAc(b1-3)Gal(b1-4)GlcNAc(b1-2)Man(a1-3)]Man(b1-4)GlcNAc(b1-4)[Fuc(a1-6)]GlcNAc
# Method in brief: as §1
# [13] = biological target: GlcNAc(b1-3)Gal(b1-4)GlcNAc(b1-3)Gal(b1-4)GlcNAc(b1-3)Gal(b1-4)GlcNAc(b1-3)Gal(b1-4)GlcNAc(b1-2)Man(a1-3)[GlcNAc(b1-3)Gal(b1-4)GlcNAc(b1-3)Gal(b1-4)GlcNAc(b1-3)Gal(b1-4)GlcNAc(b1-3)Gal(b1-4)GlcNAc(b1-2)Man(a1-6)]Man(b1-4)GlcNAc(b1-4)[Fuc(a1-6)]GlcNAc
# Method in brief: as §1
# [14] = biological target: GlcNAc(b1-3)Man
# Method in brief: as §1
# [15] = biological target: Neu5Ac(a2-3)Gal(b1-3)GalNAc(b1-3)Gal(a1-4)Gal(b1-4)Glc
# Method in brief: as §1
# [16] = biological target: Neu5Ac(a2-3)Gal(b1-4)Glc
# Method in brief: as §1
# [17] = biological target: Neu5Ac(a2-3)Gal(b1-4)GlcNAc(b1-2)Man
# Method in brief: as §1
# [18] = biological target: Neu5Ac(a2-3)Gal(b1-4)GlcNAc(b1-3)Gal(b1-4)GlcNAc(b1-3)Gal(b1-4)GlcNAc(b1-2)Man(a1-3)[Neu5Ac(a2-3)Gal(b1-4)GlcNAc(b1-3)Gal(b1-4)GlcNAc(b1-3)Gal(b1-4)GlcNAc(b1-2)Man(a1-6)]GalNAc
# Method in brief: as §1
# [19] = biological target: Neu5Ac(a2-6)Gal
# Method in brief: as §1
# [20] = biological target: Neu5Ac(a2-6)Gal(b1-3)GlcNAc(b1-3)[Gal(b1-4)GlcNAc(b1-6)]Gal(b1-4)Glc
# Method in brief: as §1
# [21] = biological target: Neu5Ac(a2-6)Gal(b1-4)GlcNAc(b1-2)Man(a1-3)[GlcNAc(b1-4)][Neu5Ac(a2-6)Gal(b1-4)GlcNAc(b1-2)Man(a1-6)]Man(b1-4)GlcNAc(b1-4)GlcNAc
# Method in brief: as §1
# [22] = biological target: Neu5Ac(a2-6)Gal(b1-4)GlcNAc(b1-2)Man(a1-3)[Neu5Ac(a2-6)Gal(b1-4)GlcNAc(b1-2)Man(a1-6)]Man(b1-4)GlcNAc(b1-4)[Fuc(a1-6)]GlcNAc
# Method in brief: as §1
# [23] = biological target: Neu5Ac(a2-6)Gal(b1-4)GlcNAc(b1-2)[Neu5Ac(a2-6)Gal(b1-4)GlcNAc(b1-4)]Man(a1-3)[GlcNAc(b1-4)][Neu5Ac(a2-6)Gal(b1-4)GlcNAc(b1-4)Man(a1-6)]Man(b1-4)GlcNAc(b1-4)GlcNAc
# Method in brief: as §1
# [24] = biological target: Neu5Ac(a2-6)Gal(b1-4)GlcNAc(b1-3)Gal(b1-4)GlcNAc(b1-3)GalNAc
# Method in brief: as §1
# [25] = biological target: Neu5Ac(a2-8)Neu5Ac
# Method in brief: as §1
# [26] = biological target: Neu5Ac(a2-8)Neu5Ac(a2-3)Gal(b1-3)GalNAc(b1-4)[Neu5Ac(a2-8)Neu5Ac(a2-3)]Gal(b1-4)Glc
# Method in brief: as §1
# [27] = biological target: Neu5Gc(a2-8)Neu5Gc(a2-3)Gal(b1-4)GlcNAc(b1-3)Gal(b1-4)GlcNAc
# Method in brief: as §1
binder,measurement,setting,value
B1,glycan array binding signal (z-score),[1],6.73
same,glycan array binding signal (z-score),[2],4
same,glycan array binding signal (z-score),[3],5.49
same,glycan array binding signal (z-score),[4],8.21
same,glycan array binding signal (z-score),[5],0.358
same,glycan array binding signal (z-score),[6],-0.217
same,glycan array binding signal (z-score),[7],-0.209
same,glycan array binding signal (z-score),[8],-0.219
same,glycan array binding signal (z-score),[9],-0.207
same,glycan array binding signal (z-score),[10],-0.131
same,glycan array binding signal (z-score),[11],-0.216
same,glycan array binding signal (z-score),[12],-0.203
same,glycan array binding signal (z-score),[13],0.138
same,glycan array binding signal (z-score),[14],-0.204
same,glycan array binding signal (z-score),[15],-0.221
same,glycan array binding signal (z-score),[16],-0.228
same,glycan array binding signal (z-score),[17],-0.207
same,glycan array binding signal (z-score),[18],-0.042
same,glycan array binding signal (z-score),[19],-0.222
same,glycan array binding signal (z-score),[20],-0.205
same,glycan array binding signal (z-score),[21],-0.227
same,glycan array binding signal (z-score),[22],-0.217
same,glycan array binding signal (z-score),[23],-0.212
same,glycan array binding signal (z-score),[24],-0.214
same,glycan array binding signal (z-score),[25],-0.215
same,glycan array binding signal (z-score),[26],-0.2
same,glycan array binding signal (z-score),[27],-0.198
